# Measured values as given in PubChem BioAssay (Tox21).
# Several values for one entry are separate records, joined by “and”; a condition that tells them apart may be missing. Equal values may be shown once. Results filed as inconclusive are left out. Entries that show only a call come without a potency. The source holds several records for some structures; these can differ, active in one and inactive in another. Activity calls are given as the source filed them. Unless noted, calls come from the whole dose curve.
# What was measured:
# [1] = Nuclear factor erythroid 2-related factor 2/antioxidant responsive element (Nrf2/ARE) small molecule agonists: qHTS cell viability counter screen in human keratinocytes (AID 1919968; active = well fitted curve in the direction sought with a large enough effect in the repeat runs; an effect the other way counts as inactive or inconclusive; note: nearly all actives have a fitted effect of over 55% in size; note: potency is the fitted concentration of half-maximal effect)
# In short: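 Viability counter-screen: KeratinoSens reporter cells, DMSO-delivered compounds, 23 h at 37 C, CellTiter-Fluor fluorescence.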
# [2] = biological target: Gonadotropin-releasing hormone receptor (Homo sapiens) (UniProt P30968); assay: Human gonadotropin-releasing hormone receptor (GnRHR) small molecule agonists, calcium flux assay in GnRHR-HEK293 cells (AID 1920063); note: nearly all actives have a fitted effect of over 35% in size
# In short: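 Tox21-format agonist screen using human GnRHR-expressing HEK293 cells and a fluorescent calcium dye; kinetic 3-min fluorescence reading after compound addition, 15-point concentration series run in triplicate.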
# [3] = biological target: KiSS-1 receptor (Homo sapiens) (UniProt Q969F8); assay: Human kisspeptin (KISS1R) small molecule agonists, calcium flux assay in KISS1R-HEK293 cells (AID 1920064; active = well fitted curve in the direction sought with a large enough effect in the repeat runs; an effect the other way counts as inactive or inconclusive)
# In short: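 Intracellular calcium mobilization in KISS1R-HEK293 cells was recorded by fluorescence (Ex/Em 480/540) for 3 min following compound addition to cells pre-loaded 1 h with calcium dye.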
# [4] = G protein-coupled receptor (GPCR) small molecule agonists, calcium flux assay: HEK293 wild type cell line counter screen (AID 1920065)
# In short: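 In this agonist-mode screen, ATP is the positive control and DMSO the vehicle. Cells grow 18 h before a 1 h dye incubation at 37 C; signal is taken at Ex/Em 480/540 over 3 min.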
# [5] = p53 small molecule agonists, cell-based qHTS assay with human liver microsomes (AID 1963577);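 note: p53 response element beta-lactamase reporter cells with liver microsomes plus NADPH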
# In short: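 HLM-supplemented p53RE-bla reporter assay: 16 h compound exposure at 37 C, microsomes and NADPH each 0.5 mg/mL final, read by fluorescence intensity.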
# [6] = p53 small molecule agonists, cell-based qHTS assay with rat liver microsomes (AID 1963578)
# In short: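 Quantitative HTS of the Tox21 10K library: p53RE-bla cells, rat liver microsomes plus NADPH at 0.5 mg/mL final each, 16 h at 37 C, beta-lactamase fluorescence detection.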
# [7] = p53 small molecule agonists, cell-based qHTS assay with human liver microsomes: qHTS cell viability counter screen (AID 1963579); note: nearly all actives have a fitted effect of over 45% in size
# In short: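 Viability of p53RE-bla cells is measured as CellTiter-Glo luminescence following a 16 h, 37 C incubation with compound, liver microsomes from human donors and NADPH.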
# [8] = p53 small molecule agonists, cell-based qHTS assay: qHTS cell viability counter screen (AID 1963581); note: nearly all actives have a fitted effect of over 45% in size
# In short: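 Compounds are pinned onto HCT-116 p53RE-bla cells and left 16 h at 37 C. Following the reporter FRET read, ATP is quantified by CellTiter-Glo luminescence after 30 min at room temperature.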
# [9] = p53 small molecule agonists, cell-based qHTS assay (AID 1963582; active = well fitted activation curve with a large enough effect in the signal ratio in the repeat runs, not every such curve was filed as active; the % refers to the signal ratio)
# In short: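 Agonist activity was scored from beta-lactamase FRET fluorescence in p53RE-bla cells treated 16 h at 37 C with compounds in DMSO, substrate incubation being 2 h at room temperature.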
# [10] = biological target: 5-hydroxytryptamine receptor 2A (Homo sapiens) (UniProt P28223); assay: 5-hydroxytryptamine receptor 2A (HTR2A) small molecule agonists, cell-based qHTS assay (AID 1963587); note: nearly all actives have a fitted effect of over 30% in size
# In short: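 CHO cells stably expressing human HTR2A, plated 18 h, loaded with calcium dye 1 h at 37 C. Agonist mode: compounds added and intracellular calcium fluorescence recorded kinetically for 2 min at 1 sec intervals.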
# [11] = biological target: Muscarinic acetylcholine receptor M1 (Homo sapiens) (UniProt P11229); assay: Cholinergic receptor muscarinic 1 (CHRM1) small molecule antagonists, cell-based qHTS assay (AID 1963588); note: nearly all actives have a fitted effect of over 40% in size; note: potency is the fitted concentration of half-maximal effect
# In short: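 CHRM1-CHO calcium-flux assay, antagonist mode. Cells were seeded 18 h, dye-loaded 1 h at 37 C and given compound for 5 min at RT, then acetylcholine was added at 50nM. FDSS fluorescence was read 3 min; 15 concentrations, three runs.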
# [12] = biological target: Muscarinic acetylcholine receptor M1 (Homo sapiens) (UniProt P11229); assay: Cholinergic receptor muscarinic 1 (CHRM1) small molecule agonists, cell-based qHTS assay (AID 1963589); note: nearly all actives have a fitted effect of over 35% in size
# In short: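 Stable CHRM1-CHO cells (human receptor) were incubated 18 h, dye-loaded for 1 h at 37 C and exposed to test compounds for agonist activity, with calcium-dependent fluorescence followed kinetically.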
# [13] = cAMP Responsive Elements (CRE) small molecule agonists, cell-based qHTS assay (AID 1963590); note: potency is the fitted concentration of half-maximal effect
# In short: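 FRET-based beta-lactamase readout (LiveBLAzer B/G, 2 h RT) quantified CRE activation in HEK 293T CRE-bla cells after 3 h treatment with DMSO-dissolved compounds.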
# [14] = cAMP Responsive Elements (CRE) small molecule antagonists, cell-based qHTS assay (AID 1963591; active = well fitted inhibition curve with a large enough effect in the signal ratio in the repeat runs, not every such curve was filed as active; the % refers to the signal ratio)
# In short: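 qHTS in CRE-bla HEK 293T cells: compound in DMSO, then 0.25 uM NKH477 (final), 3 h at 37 °C/5% CO2; beta-lactamase FRET read-out after 2 h substrate incubation.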
# [15] = biological target: Beta-2 adrenergic receptor (Homo sapiens) (UniProt P07550); assay: Adrenergic beta2 receptor (ADRB2) small molecule antagonists, cell-based qHTS assay (AID 1963592); note: series mostly up to about 92 µM; nearly all actives have a fitted effect of over 50% in size
# In short: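 Cells (CHO, stable ADRB2 overexpression) incubated 18-20hr at 37C; compounds added from DMSO; agonist mix (1nM isoproterenol, 100uM IBMX, 25uM Ro-20-1724) added; 0.5hr RT; d2-cAMP and anti-cAMP-cryptate added; 1hr RT; 665/615 nm read.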
# [16] = biological target: Beta-2 adrenergic receptor (Homo sapiens) (UniProt P07550); assay: Adrenergic beta2 receptor (ADRB2) small molecule agonists, cell-based qHTS assay (AID 1963593);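 note: CHO cells stably overexpressing human ADRB2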
# In short: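 CHO cells stably over-expressing ADRB2 were plated overnight at 37C, then dosed with compounds plus a stimulation mix containing 100uM IBMX and 25uM Ro-20-1724 for 0.5hr at room temperature. cAMP was measured by HTRF competition, 1hr.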
# [17] = biological target: D(2) dopamine receptor (Homo sapiens) (UniProt P14416); assay: Dopamine D2 receptor (DRD2) small molecule agonists, cell-based qHTS assay (AID 1963594); note: nearly all actives have a fitted effect of over 35% in size; note: potency is the fitted concentration of half-maximal effect
# In short: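 HEK293 cells stably expressing human DRD2, pre-treated with PDE inhibitor Ro20-1724 (0.1 mM final) and compound 10 min at room temperature, then stimulated with NKH477 (200nM […]) for 30 min. cAMP read by HTRF (665/620 nm).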
# [18] = biological target: D(2) dopamine receptor (Homo sapiens) (UniProt P14416); assay: Dopamine D2 receptor (DRD2) small molecule antagonists, cell-based qHTS assay (AID 1963595; active = well fitted inhibition curve with a large enough effect in the signal ratio in the repeat runs, with a control signal flat; the % refers to the signal ratio)
# In short: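 Cells were plated and grown for 24 h at 37 °C. Ro20-1724 (0.1 mM final) went in first, then compound for 10 min. NKH477 (200 nM) with quinpirole (12 nM) followed for 30 min at RT, then HTRF detection reagents for 1 h.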
# [19] = p53 small molecule agonists, cell-based qHTS assay with rat liver microsomes: qHTS cell viability counter screen (AID 1963580); note: nearly all actives have a fitted effect of over 45% in size
# In short: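 p53RE-bla HCT-116 cells were exposed 16 h at 37 C to compounds with rat liver microsomes (0.5 mg/mL) and NADPH (0.5 mg/mL). Viability was measured in the same wells as ATP content by CellTiter-Glo luminescence.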
# [20] = biological target: 5-hydroxytryptamine receptor 2A (Homo sapiens) (UniProt P28223); assay: 5-hydroxytryptamine receptor 2A (HTR2A) small molecule antagonists, cell-based qHTS assay (AID 1963586); note: nearly all actives have a fitted effect of over 45% in size
# In short: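 Antagonist-mode intracellular calcium assay: DOI (4 nM) added after 5 min compound pre-incubation at room temperature to dye-loaded HTR2A-CHO cells. Fluorescence followed for 3 min, sampled every second.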
# Chain of Beta-2 adrenergic receptor (Homo sapiens) (P07550 whole entry, looked up): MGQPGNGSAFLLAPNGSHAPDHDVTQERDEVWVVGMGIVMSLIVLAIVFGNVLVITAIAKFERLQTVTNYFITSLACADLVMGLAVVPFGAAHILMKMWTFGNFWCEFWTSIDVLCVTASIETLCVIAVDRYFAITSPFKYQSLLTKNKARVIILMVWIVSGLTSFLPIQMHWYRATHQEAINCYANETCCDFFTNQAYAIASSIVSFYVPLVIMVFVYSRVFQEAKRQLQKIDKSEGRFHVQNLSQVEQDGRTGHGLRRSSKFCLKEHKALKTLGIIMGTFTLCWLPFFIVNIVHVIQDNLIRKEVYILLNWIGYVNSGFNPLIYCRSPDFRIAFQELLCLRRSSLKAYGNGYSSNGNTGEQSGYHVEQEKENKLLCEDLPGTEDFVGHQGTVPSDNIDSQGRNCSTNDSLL
# Chain of KiSS-1 receptor (Homo sapiens) (Q969F8 whole entry, looked up): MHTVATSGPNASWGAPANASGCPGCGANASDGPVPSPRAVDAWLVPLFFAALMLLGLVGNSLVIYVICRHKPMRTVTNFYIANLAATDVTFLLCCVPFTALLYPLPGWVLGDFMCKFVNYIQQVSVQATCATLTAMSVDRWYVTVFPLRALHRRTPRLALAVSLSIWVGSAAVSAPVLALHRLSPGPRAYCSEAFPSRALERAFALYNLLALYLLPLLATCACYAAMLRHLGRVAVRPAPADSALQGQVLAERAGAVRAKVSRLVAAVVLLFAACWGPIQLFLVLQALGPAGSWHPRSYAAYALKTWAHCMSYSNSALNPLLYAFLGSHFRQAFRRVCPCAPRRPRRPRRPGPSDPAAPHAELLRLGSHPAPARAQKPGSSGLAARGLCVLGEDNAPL
# Chain of 5-hydroxytryptamine receptor 2A (Homo sapiens) (P28223 whole entry, looked up): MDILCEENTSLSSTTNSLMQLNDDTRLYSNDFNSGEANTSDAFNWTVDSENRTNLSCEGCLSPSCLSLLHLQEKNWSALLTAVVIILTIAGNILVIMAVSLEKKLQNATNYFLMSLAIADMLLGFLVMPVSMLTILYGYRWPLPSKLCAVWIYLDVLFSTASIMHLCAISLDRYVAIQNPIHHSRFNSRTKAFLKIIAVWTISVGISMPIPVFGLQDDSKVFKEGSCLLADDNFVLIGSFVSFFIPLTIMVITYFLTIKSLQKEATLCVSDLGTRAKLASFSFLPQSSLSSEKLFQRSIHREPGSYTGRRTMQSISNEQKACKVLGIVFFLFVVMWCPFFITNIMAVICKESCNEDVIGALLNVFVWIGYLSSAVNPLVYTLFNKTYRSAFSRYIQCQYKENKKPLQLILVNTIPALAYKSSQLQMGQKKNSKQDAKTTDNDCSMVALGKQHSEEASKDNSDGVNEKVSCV
# Chain of Muscarinic acetylcholine receptor M1 (Homo sapiens) (P11229 whole entry, looked up): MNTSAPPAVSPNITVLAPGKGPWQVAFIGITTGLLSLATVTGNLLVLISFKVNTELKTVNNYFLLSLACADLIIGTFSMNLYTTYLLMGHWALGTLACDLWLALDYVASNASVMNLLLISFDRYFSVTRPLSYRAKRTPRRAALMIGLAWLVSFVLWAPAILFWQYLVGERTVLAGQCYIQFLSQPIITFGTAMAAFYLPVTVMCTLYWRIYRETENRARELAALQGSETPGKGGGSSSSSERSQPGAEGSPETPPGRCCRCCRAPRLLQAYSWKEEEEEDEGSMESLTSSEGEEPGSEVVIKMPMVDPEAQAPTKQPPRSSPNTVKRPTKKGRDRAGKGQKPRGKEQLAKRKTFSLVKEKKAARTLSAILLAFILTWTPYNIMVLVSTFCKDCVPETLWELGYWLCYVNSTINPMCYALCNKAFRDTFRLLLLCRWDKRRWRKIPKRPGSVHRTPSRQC
# Chain of Gonadotropin-releasing hormone receptor (Homo sapiens) (P30968 whole entry, looked up): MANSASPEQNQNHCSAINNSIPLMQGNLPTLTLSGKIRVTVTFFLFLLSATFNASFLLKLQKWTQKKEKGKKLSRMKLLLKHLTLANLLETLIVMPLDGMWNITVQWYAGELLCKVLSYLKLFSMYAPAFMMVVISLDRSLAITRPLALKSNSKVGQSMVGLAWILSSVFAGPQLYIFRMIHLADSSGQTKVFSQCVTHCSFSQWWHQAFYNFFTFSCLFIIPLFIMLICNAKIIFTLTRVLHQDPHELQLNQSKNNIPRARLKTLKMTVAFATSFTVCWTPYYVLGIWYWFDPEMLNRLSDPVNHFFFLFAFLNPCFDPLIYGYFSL
# Chain of D(2) dopamine receptor (Homo sapiens) (P14416 whole entry, looked up): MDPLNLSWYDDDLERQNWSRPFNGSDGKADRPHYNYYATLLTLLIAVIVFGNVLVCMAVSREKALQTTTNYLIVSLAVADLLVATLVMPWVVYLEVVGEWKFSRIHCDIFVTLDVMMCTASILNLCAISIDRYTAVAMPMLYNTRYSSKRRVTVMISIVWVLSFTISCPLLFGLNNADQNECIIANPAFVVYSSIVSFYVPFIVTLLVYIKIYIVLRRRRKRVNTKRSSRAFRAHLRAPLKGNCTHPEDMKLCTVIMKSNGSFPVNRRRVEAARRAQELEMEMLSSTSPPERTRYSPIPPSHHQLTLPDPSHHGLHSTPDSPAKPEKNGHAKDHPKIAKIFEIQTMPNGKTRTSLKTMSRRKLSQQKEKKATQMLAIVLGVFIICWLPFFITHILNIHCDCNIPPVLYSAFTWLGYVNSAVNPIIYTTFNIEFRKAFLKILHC
SMILES,Potency [1],Potency [2],Potency [3],Potency [4],Potency [5],Potency [6],Potency [7],Potency [8],Potency [9],Potency [10],Potency [11],Potency [12],Potency [13],Potency [14],Potency [15],Potency [16],Potency [17],Potency [18],Potency [19],Potency [20]
CCCCOC(=O)c1ccc(O)cc1,inactive,inactive,inactive,inactive,inactive,inactive,inactive,inactive,inactive,inactive,inactive,inactive,inactive,inactive,inactive,inactive,inactive,inactive,,
O=C(O)c1cccnc1,inactive,inactive,,inactive,,,,,,,,,inactive,inactive,inactive,inactive,inactive,inactive,,
COCC(=O)O,inactive,,inactive,inactive,,inactive,inactive,inactive,inactive,inactive,8.63 µM (active) and inactive,,inactive,inactive,inactive,,inactive,inactive,inactive,
CC(O)C(=O)O (centres undefined),inactive,inactive,inactive,inactive,inactive,inactive,inactive,inactive,inactive,,,,,inactive,inactive,inactive,inactive,inactive,inactive,
CCCCCC1C(=O)CCC1CC(=O)OC (centres undefined),inactive,inactive,inactive,inactive,inactive,,inactive,inactive,inactive,inactive,inactive,inactive,inactive,inactive,inactive,inactive,inactive,inactive,inactive,inactive
O=C(O)/C=C\C(=O)O,inactive,inactive,inactive,inactive,,,,,,inactive,inactive,inactive,inactive,inactive,inactive,inactive,inactive,inactive,,
CCCCCCCCCCCCCCCC(=O)O,inactive,,inactive,,inactive,,inactive,inactive,inactive,inactive,inactive,inactive,,inactive,inactive,inactive,inactive,inactive,inactive,inactive
C#C[C@]1(O)CC[C@H]2[C@@H]3CCC4=Cc5oncc5C[C@]4(C)[C@H]3CC[C@@]21C,61.1 µM (active) and 23.7 µM (active),inactive,inactive,inactive,inactive,,inactive,inactive,,,,,29.8 µM (active),,inactive,,inactive,inactive,inactive,
CCc1cc(C(N)=S)ccn1,inactive,inactive,inactive,,inactive,inactive,inactive,inactive,inactive,,inactive,inactive,,inactive,,inactive,inactive,inactive,inactive,inactive
O=c1[nH]c(=O)n([C@H]2C[C@H](O)[C@@H](CO)O2)cc1Br,inactive,inactive,,,inactive,,inactive,inactive,inactive,inactive,inactive,inactive,,inactive,inactive,,inactive,inactive,inactive,inactive
CCCCC(C=O)CC (centres undefined),inactive,inactive,,inactive,,,inactive,inactive,,inactive,inactive,inactive,inactive,inactive,inactive,inactive,inactive,inactive,inactive,inactive
Oc1cccc(O)c1,inactive,,inactive,inactive,inactive,inactive,inactive,inactive,inactive,inactive,inactive,inactive,inactive,inactive,inactive,,inactive,inactive,inactive,inactive
CCCC(C)=O,inactive,inactive,inactive,inactive,,inactive,inactive,inactive,inactive,inactive,inactive,inactive,inactive,inactive,inactive,inactive,inactive,inactive,inactive,inactive
CC(COc1ccccc1)N(CCCl)Cc1ccccc1 (centres undefined),inactive,inactive,inactive,inactive,inactive,inactive,inactive,,,inactive,inactive,inactive,inactive,inactive,inactive,inactive,13.2 µM (active) and 7.22 µM (active),inactive,inactive,
Oc1ccccc1,inactive,inactive,,inactive,inactive,inactive,,inactive,inactive,,,,inactive,inactive,inactive,inactive,inactive,,inactive,
CCO[Si](CCCNC(N)=O)(OCC)OCC,,inactive,inactive,inactive,inactive,inactive,inactive,inactive,inactive,inactive,inactive,inactive,inactive,inactive,inactive,inactive,inactive,inactive,inactive,inactive
CC(C)(C)[C@@H](O)[C@@H](Cc1ccc(Cl)cc1)n1cncn1,inactive,inactive,inactive,inactive,inactive,inactive,inactive,inactive,,inactive,inactive,inactive,inactive,inactive,inactive,inactive,inactive,inactive,inactive,inactive
